Sampled rows, rich in hits. Any-hit rate of the full collection: about 1.6%.
KCNQ2 pot = potentiators of rat KCNQ2 potassium channel; B-score at 10 µM; CHO-K1 KCNQ2, FluxOR thallium flux fluorescence; hits give high values; actives 0.54% (n = 310,000); AID 2239;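 active = fluorescence ratio B-score at least 3 SD of library B-scores, with initial fluorescence B-score within 3 of them, cut at about 5.3 in these data; same plate scores as AID 2156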;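 also: B-score of peak minus minimum over baseline fluorescence ratio after K+ and Tl+ stimulus; positive B-score means potentiation of KCNQ2 with more thallium influx and brighter signal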
Target sequence (O88943 whole entry, looked up): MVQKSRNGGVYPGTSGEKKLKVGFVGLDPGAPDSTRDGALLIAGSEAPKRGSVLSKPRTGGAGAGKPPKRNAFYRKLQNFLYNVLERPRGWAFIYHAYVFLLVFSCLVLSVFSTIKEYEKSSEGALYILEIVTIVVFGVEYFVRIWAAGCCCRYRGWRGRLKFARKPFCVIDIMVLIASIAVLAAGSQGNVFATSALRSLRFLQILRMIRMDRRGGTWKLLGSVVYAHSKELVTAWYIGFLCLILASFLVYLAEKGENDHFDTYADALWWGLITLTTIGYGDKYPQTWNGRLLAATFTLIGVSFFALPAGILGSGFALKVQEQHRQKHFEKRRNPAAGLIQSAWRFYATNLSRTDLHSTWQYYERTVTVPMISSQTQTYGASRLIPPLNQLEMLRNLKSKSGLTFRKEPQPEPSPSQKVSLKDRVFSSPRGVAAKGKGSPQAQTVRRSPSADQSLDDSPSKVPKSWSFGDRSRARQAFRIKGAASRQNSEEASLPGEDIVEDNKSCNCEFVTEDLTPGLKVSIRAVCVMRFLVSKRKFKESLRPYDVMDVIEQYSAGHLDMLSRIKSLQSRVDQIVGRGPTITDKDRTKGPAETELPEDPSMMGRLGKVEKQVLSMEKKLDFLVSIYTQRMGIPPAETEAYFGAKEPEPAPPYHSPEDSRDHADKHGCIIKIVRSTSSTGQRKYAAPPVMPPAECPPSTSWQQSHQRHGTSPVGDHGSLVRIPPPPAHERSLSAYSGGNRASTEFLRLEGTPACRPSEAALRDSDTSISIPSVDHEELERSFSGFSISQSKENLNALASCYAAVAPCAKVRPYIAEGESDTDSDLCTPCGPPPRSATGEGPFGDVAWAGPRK
KCNQ2 inh = inhibitors of rat KCNQ2 potassium channel; B-score at 10 µM; CHO-K1 KCNQ2, FluxOR thallium flux, 20 min; hits give low values; actives 1.1% (n = 310,000); O88943;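 active = fluorescence ratio B-score at most minus 3 library SDs, with starting brightness B-score within 2 library SDs, cut at about -5.5 in these data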
Numbers without * were called inactive; i = inactive; / = no result shown.

SMILES	KCNQ2 pot	KCNQ2 inh
O=C(CSC1=NS(=O)(=O)c2cc(F)ccc2N1)Nc1ccccc1	/	i
C=CCC1NS(=O)(=O)OC(CCc2ccccc2)C1O (configuration not stated)	/	i
O=C(NCCc1ccc(Cl)cc1)c1cccc(NC2=NC3CS(=O)(=O)CC3S2)c1 (configuration not stated)	/	i
COc1ccc(C(CNC(=O)c2cc3ccccc3o2)N2CCCCC2)cc1 (configuration not stated)	0.14	i
O=C(c1ccc(Cl)c(Cl)c1)N1CCC(=O)N(C(COCc2ccccc2)Cc2ccccc2)CC1 (configuration not stated)	-5.8	-5.8*
O=C(Nc1ccccc1)C1CC2CCC1C2 (configuration not stated)	3.5	i
CNC(=O)/C(C#N)=C/c1cccc(Oc2ccccc2)c1	-5.9	-5.9*
CCCn1nc([N+](=O)[O-])c(C(C#N)c2nc3ccccc3o2)c(Cl)c1=O (configuration not stated)	/	i
Cc1ccc(O)c(C(=O)CC(=O)c2cccc(F)c2)c1	1.6	i
Cc1ccc(NC(=O)CN(c2ccccc2)S(=O)(=O)N(C)C)cc1C	/	i
Cc1cccc(CSc2nc3sc(C)c(C)c3c(=O)n2Cc2ccco2)c1	0.57	i
CC1(C)CC(=O)c2c(O)cc(OCC(=O)Nc3ccc(CCO)cc3)cc2O1	2.5	i
Cc1ccc(S(=O)(=O)/N=C(/Nc2cccc3ccccc23)c2ccc(F)cc2)cc1	0.85	i
Cc1cc(C)c2c(c1)/C(=N\N=c1\sc3ccccc3n1C)C(=O)N2	/	i
Cc1ccc(O)c(CNc2nc3ccccc3n2C(C)C)c1	/	i
Fc1ccc(Br)cc1C1C=C(c2ccc(Br)s2)Nc2ncnn21 (configuration not stated)	/	i
Cc1cc(C)c(S(=O)(=O)N2CCC(C(=O)NCc3ccncc3)CC2)c(C)c1	0.36	i
COc1ccc(C(=O)NC2CCCc3ccccc32)cc1[N+](=O)[O-] (configuration not stated)	/	i
CCCCC(CC)CNC(=O)C(Cc1ccccc1)NS(=O)(=O)c1ccc2c(c1)CCC(=O)N2 (configuration not stated)	/	i
Cc1ccc(S(=O)(=O)NCCC(=O)Nc2ccc(C)cc2C(=O)c2ccccc2)cc1	5.4*	i
CCN1CCCC1CNC(=O)c1ccc2c(c1)NC(=O)/C(=C\c1ccc(C)cc1)S2 (configuration not stated)	-7.6	-7.6*
N#CCc1nc(-c2cc3ccccc3oc2=O)cs1	0.89	i
O=C(Cc1c(F)c(F)c(F)c(F)c1F)Nc1nc(-c2ccccc2)cs1	/	i
CC(Oc1ccccc1)C(=O)Nc1nnc(S(=O)(=O)Nc2ccccc2)s1 (configuration not stated)	0.46	i
Cc1cc(NS(=O)(=O)c2ccc(NC(=O)CSc3nc4ncc(Br)cc4[nH]3)cc2)nc(C)n1	0.46	i
SMILES	KCNQ2 pot	KCNQ2 inh
COc1ccc([N+](=O)[O-])cc1NC(=O)CSCc1ccc(Br)cc1	5.5*	i
CC(CC(=O)NC(C)c1ccc2c(c1)OCCO2)c1ccccc1 (configuration not stated)	9.3*	i
Cc1ccc(NC(=O)CCCn2nc(C)c3c(C)n(-c4ccccc4)nc3c2=O)c(Cl)c1	/	i
COCCn1c(=NC(=O)c2cc3ccccc3oc2=O)sc2cc(S(N)(=O)=O)ccc21	/	i
O=C(CCNc1n[nH]c(=O)[nH]c1=O)N/N=C\c1cccc(OCc2ccccc2)c1	/	i
CC(C)(C)NC(=O)COC(=O)C1c2ccccc2Oc2ccccc21	-5.7	-5.7*
OCCNc1nc(Nc2ccccc2)nc2ccccc12	3.1	i
COc1ccc(-c2ccc(-c3nnc(-c4cc(OC)ccc4OC)o3)cc2)cc1	0.4	i
CCOC(=O)NNC(=O)c1[nH]c2ccc(Br)cc2c1-c1ccccc1	-6.8	-6.8*
Cc1ccc(NC(=O)c2ccc3c(c2)N(CC(=O)N2CCCCC2)C(=O)C(C)(C)O3)cc1	-7.9	-7.9*
Cc1ccccc1Nc1nc(N)nc(COC(=O)CCS(=O)(=O)c2ccccc2)n1	1.7	i
CCc1ccc2c(c1)c(N=NC1=NC(=O)CS1)c(O)n2C	5.8*	i
CCOC(=O)c1cnn(-c2ccccc2)c1-n1cccc1C(=O)C(=O)N(CC)CC	0.3	i
CC1(C)Cc2c(C#N)c(N3CCCC3)nc(-c3ccco3)c2CO1	-9.1	-9.1*
CSc1ccc(CN(C)C(=O)C(Cc2ccccc2)NC(=O)c2ccccc2)cc1 (configuration not stated)	-5.5	-5.5*
CN(C)c1cccc(C(=O)OC(C(=O)Nc2ccc(Cl)cc2C(F)(F)F)c2ccccc2)c1 (configuration not stated)	-8	-8*
COC(=O)C1=C(C)NC(=S)NC1c1ccc(OCC(=O)N2CCCCC2)c(OC)c1 (configuration not stated)	0.53	i
CC1CN(c2nc3ccccc3nc2C(C#N)C(=O)NCc2ccc3c(c2)OCO3)CC(C)O1 (configuration not stated)	-5.6	-5.6*
COC1=C(Nc2ccccc2OC)C(=O)c2ccccc2C1=O	/	i
O=C(Nc1cc2c3c(c1)CC(=O)N3CCC2)C1CC1	/	i
CC1=C(C)C(=O)C(CCCCC#CCCCC#CCO)=C(C)C1=O	-6.8	-6.8*
CC(=O)[C@@]1(O)CC[C@H]2[C@@H]3CCC4=CC(=O)CC[C@]4(C)[C@H]3CC[C@@]21C	0.03	i
O=C(NNc1cc(N2CCOCC2)nc(N2CCOCC2)n1)c1ccc(Cl)c(Cl)c1	3.1	i
COc1ccc([N+](=O)[O-])cc1/C=N/NC(=O)CNC(=O)C(c1ccccc1)c1ccccc1	-6.1	-6.1*
O=C(Nc1ccc(F)cc1)C(NC1CCCCC1)c1ccccc1 (configuration not stated)	-6	-6*
SMILES	KCNQ2 pot	KCNQ2 inh
CC(C)N1CCc2c(sc(NC(=O)c3cc(-c4cccs4)nc4ccccc34)c2C(N)=O)C1	-6.4	-6.4*
Cc1c(Cl)cccc1NCC(=O)Nc1ccc(Cl)cc1F	-6.8	-6.8*
O=C(NNc1ccc([N+](=O)[O-])cc1)C1CC1c1ccccc1 (configuration not stated)	6.3*	i
C=CCn1c(=O)c(C(=O)Nc2cccnc2)c(O)c2ccccc21	/	i
COc1ccccc1CNC(=O)C1CCCN(S(=O)(=O)c2ccc3c(c2)CC(C)N3C(C)=O)C1 (configuration not stated)	-6.9	-6.9*
O=C(O)c1ccc2c(c1)C(=O)N(c1ccc([N+](=O)[O-])cn1)C2=O	/	i
COc1ccccc1NC(=O)c1ccc2c(c1)N(CC(=O)NC(C)(C)C)C(=O)C(C)(C)O2	/	i
CCN(CC)S(=O)(=O)c1ccc(C(=O)NCC2CCCCC2)cc1	/	i
CCCCn1c(N)c(N(CCC(C)C)C(=O)c2ccc3c(c2)OCCO3)c(=O)[nH]c1=O	0.29	i
Cc1ccc(-c2cc(C(F)F)n3ncc(C(=O)N4CCN(c5ccccn5)CC4)c3n2)cc1	-5.7	-5.7*
Cc1[nH]n(-c2ccccc2)c(=O)c1/C=N/NC(=O)c1ccccc1F	/	i
Oc1ccc2ccccc2c1C=Nc1ccc(Cl)cn1	/	i
COc1ccccc1CNC(=O)CCCn1nc(C)n2ccnc2c1=O	/	i
N#Cc1nc(COc2ccc(Cl)cc2Cl)oc1N1CCN(c2ccccc2)CC1	-7.7	-7.7*
N#C/C(=C\c1cc(Br)ccc1F)C(=O)NC1CC1	-6.1	-6.1*
CCN(CC)C(=O)Cn1cc(C(=O)C(=O)NCCCN2CCCCC2)c2ccccc21	0.68	i
COc1ccc(-n2nc3c(c2NC(=O)COc2cccc(OC)c2)CS(=O)(=O)C3)cc1	0.71	i
Cc1ncc(CN2CCCC(C(=O)Nc3ccc(-c4cccc(F)c4)cc3)C2)n1C (configuration not stated)	-5.7	-5.7*
CCN(CC)c1ccc(S(=O)(=O)Nc2cc(Cl)ccc2Cl)cc1NC(=S)NC(=O)C1CCCC1	-7.1	-7.1*
Cc1ccc(C)c(OCc2nc3ccccc3[nH]2)c1	/	i
